Experiment [1] is described as follows: Quantitative highthroughput screen to assess conditional lethalithy of NOMO1 cells grown in RPMI1640 with untreated serum (RPMI+s) (AID 1963876). Further: nearly all actives have a fitted effect of over 35% in size. Put shortly: (§1)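 Each medium arm—HPLM with 10% dialyzed FBS, or RPMI1640 with 5 mM glucose and 10% untreated or dialyzed FBS—was screened against an 11-point, 3-fold compound titration for 48 h at 37 °C, with CellTiter-Glo luminescence as endpoint.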

Experiment [2] in a line: Quantitative highthroughput screen to assess conditional lethalithy of NOMO1 cells grown in RPMI1640 with dialyzed fetal bovine serum (RPMI+ds) (AID 1963877). Further: nearly all actives have a fitted effect of over 30% in size. On viability: series mostly up to about 46 µM. Put shortly:
as §1

The nature of experiment [3]: Quantitative highthroughput screen to assess conditional lethalithy of NOMO1 cells grown in Human Plasma-Like Medium with dialyzed fetal bovine serum (HPLM+ds) (AID 1963878). Further: nearly all actives have a fitted effect of over 35% in size. The method in brief:
as §1

The nature of experiment [4]: Quantitative highthroughput screen to assess conditional lethalithy of P12 Ichikawa cells grown in Human Plasma-Like Medium with dialyzed fetal bovine serum (HPLM+ds) (AID 1963879). Further: nearly all actives have a fitted effect of over 35% in size. On viability: series mostly up to about 46 µM. The conditions noted are these: Potency: viability. Put shortly: as §1
Experiment [5] is described as follows: Quantitative highthroughput screen to assess conditional lethalithy of P12 Ichikawa cells grown in RPMI1640 with dialyzed fetal bovine serum (RPMI+ds) (AID 1963880). Further: nearly all actives have a fitted effect of over 35% in size. The conditions noted are these: Potency: P12-Ichikawa viability. The method in brief: as §1
Experiment [6] can be described thus: Quantitative highthroughput screen to assess conditional lethalithy of P12 Ichikawa cells grown in RPMI1640 with untreated serum (RPMI+s) (AID 1963881). Further: nearly all actives have a fitted effect of over 35% in size. On viability: series mostly up to about 46 µM. To be noted: Potency: viability. The method in brief:
as §1

A short description of experiment [7]: Quantitative highthroughput screen to assess conditional lethalithy of SEM cells grown in Human Plasma-Like Medium with dialyzed fetal bovine serum (HPLM+ds) (AID 1963882). Further: nearly all actives have a fitted effect of over 35% in size. On viability: series mostly up to about 46 µM. The method in brief:
as §1

Experiment [8] can be described thus: Quantitative highthroughput screen to assess conditional lethalithy of SEM cells grown in RPMI1640 with unreated serum (RPMI+s) (AID 1963883). Further: nearly all actives have a fitted effect of over 35% in size. The method in brief:
as §1

Experiment [9] is described as follows: Quantitative highthroughput screen to assess conditional lethalithy of SEM cells grown in RPMI1640 with dialyzed fetal bovine serum (RPMI+ds) (AID 1963884). Further: nearly all actives have a fitted effect of over 35% in size. On viability: series mostly up to about 46 µM. Put shortly: as §1

Here are results for 17 compounds from PubChem BioAssay (NCATS).

Records with an inconclusive call do not appear. Active and inactive are the calls of the source. The call rests on the fitted dose curve; in most records, active means well fitted curve in the direction sought with a large enough effect; inconclusive means small, poorly fitted or top-dose-only effect, or another doubt; inactive means no such curve, though single readings can be large; an effect the other way counts as inactive or inconclusive.
Potency means the concentration at half of the fitted maximal effect.

As to `C[C@@H]1O[C@@H](O[C@H]2CC[C@@]3(C)[C@H](CC[C@@H]4[C@H]3C[C@@H](O)[C@]3(C)[C@@H](C5=CC(=O)OC5)CC[C@]43O)C2)C[C@H](O)[C@@H]1O[C@H]1C[C@H](O)[C@H](O[C@H]2C[C@H](O)[C@@H](O)[C@@H](C)O2)[C@H](C)O1` (stereo in doubt), the Potency in experiment [1] is 605 nM (active); in [2], 382 nM (active); in experiment [3], 191 nM (active); in experiment [4], 85.5 nM (active); in experiment [5], 191 nM (active); in experiment [6] it was 270 nM (active). The values for the Potency in experiment [7], in experiment [8] and in experiment [9] were 95.9 nM (active), 382 nM (active) and 270 nM (active), respectively.

Regarding `CC(=NNC(=S)N1CCC1)c1ccccn1`, the Potency in [1] is 8.3 nM (active); in experiment [2] it was 5.3 nM (active); in experiment [3] it was 4.7 nM (active); in experiment [4] it was 5.3 nM (active); in experiment [5] it was 6.6 nM (active); in experiment [6] it was 5.9 nM (active). Besides, the Potency in [7] is 2.6 nM (active); in experiment [8], 3.3 nM (active); in [9], 2.1 nM (active).

On to `CC1=C(CO)C(=O)O[C@@H]([C@@H](C)[C@H]2CC[C@H]3[C@@H]4C[C@H]5O[C@]56[C@@H](O)C=CC(=O)[C@]6(C)[C@@H]4CC[C@]23C)C1`, for which the Potency in experiment [1] was 372 nM (active); in experiment [2], 469 nM (active); in [3], 296 nM (active); in experiment [4], 296 nM (active); in experiment [5], 264 nM (active); in experiment [6], 235 nM (active). The Potency in experiment [7] was 235 nM (active); in [8], 235 nM (active); in experiment [9], 264 nM (active).

`CC(C=CC1=C(C)CCCC1(C)C)=CC=CC(C)=CC(=O)Nc1ccc(O)cc1`: the Potency is 30300 nM (active) in [1]; 17100 nM (active) in experiment [2]; 15200 nM (active) in experiment [3]; 6050 nM (active) in [4]; 2700 nM (active) in [5]; 6050 nM (active) in experiment [6]. For the same compound, the Potency in experiment [7] was 3400 nM (active); in experiment [8], 6050 nM (active); in experiment [9], 3030 nM (active).

For the compound `NC[C@H]1O[C@H](O[C@H]2[C@@H](O)[C@@H](O[C@H]3O[C@H](CO)[C@@H](O)[C@H](N)[C@@H]3O)[C@H](N)C[C@@H]2N)[C@H](N)C[C@H]1O`, the Potency result in [1], in [2], in experiment [3], in experiment [4], in experiment [5] and in [6] was “inactive” in each case. Besides, the Potency result in experiment [7], in experiment [8] and in experiment [9] was “inactive” in each case.

With `CC1(C)CC(O)CC(C)(C)N1[O]`, the Potency result in [1], in experiment [2], in [3], in [4], in [5] and in experiment [6] was “inactive” each time. In addition, the Potency result in experiment [7], in experiment [8] and in [9] was “inactive” in each case.

Take `CCC(C=C[C@@H]1OC(=O)C=C[C@H]1C)=C[C@H](C)CC=CC(C)=C[C@@H](C)C(=O)[C@@H](C)[C@H](O)[C@@H](C)CC(C)=CC(=O)O`: the Potency in experiment [1] was 110 nM (active); in [2] it was 87.7 nM (active); in experiment [3], 78.2 nM (active); in [4], 110 nM (active); in [5], 87.7 nM (active); in [6], 87.7 nM (active). The Potency in [7] was 34.9 nM (active); in experiment [8], 15.6 nM (active); in experiment [9], 22 nM (active).

On to `CCc1cnn2c(NCc3ccc[n+]([O-])c3)cc(N3CCCC[C@@H]3CCO)nc12`, for which the Potency is 118 nM (active) in experiment [1]; 93.5 nM (active) in experiment [2]; 105 nM (active) in experiment [3]; 118 nM (active) in experiment [4]; 118 nM (active) in experiment [5]; 118 nM (active) in experiment [6]. In addition, the Potency in experiment [7] was 74.3 nM (active); in [8] it was 59 nM (active); in experiment [9], 59 nM (active).

For `COC(=O)[C@]12CCC(C)(C)C[C@@H]1[C@@H]1C(=O)C=C3[C@@]4(C)C=C(C#N)C(=O)C(C)(C)[C@@H]4CC[C@@]3(C)[C@]1(C)CC2`, the Potency in experiment [1] was 9350 nM (active); in experiment [2], 8330 nM (active); in experiment [3], 9350 nM (active); in experiment [4], 9350 nM (active); in experiment [5], 8330 nM (active); in experiment [6] it was 9350 nM (active). The Potency in [7] is 7430 nM (active); in experiment [8], 9350 nM (active); in experiment [9], 6620 nM (active).

As to `CC1(C)CCC[C@@]2(C)[C@@H]1CC[C@@]1(C)OC(=O)C[C@H]21`, the Potency entry in [1], in experiment [2], in [3], in experiment [4], in experiment [5] and in experiment [6] was “inactive” in each case. For the same compound, the Potency result in [7], in experiment [8] and in experiment [9] was “inactive” in each case.

With `Cc1ccc(NC(=O)c2cccc(N(C)C)c2)cc1NC(=O)c1ccc(O)cc1`, the Potency entry in experiment [1], in [2], in experiment [3], in experiment [4], in [5] and in experiment [6] was “inactive” each time. The Potency entry in experiment [7], in experiment [8] and in [9] was “inactive” throughout.

On to `OC(CN1CCN(c2cccc(Cl)c2)CC1)C(c1ccccc1)c1ccccc1` (stereo not drawn), for which the Potency in experiment [1] was 935 nM (active); in experiment [2], 1050 nM (active); in experiment [3] it was 148 nM (active); in experiment [4], 132 nM (active); in experiment [5], 743 nM (active); in experiment [6], 935 nM (active). The Potency in experiment [7] is 833 nM (active); in experiment [8] it was 148 nM (active); in experiment [9], 166 nM (active).

As to `C[C@@H]1CC=CC=CC=CC=C[C@@H](O[C@@H]2O[C@H](C)[C@@H](O)[C@H](N)[C@H]2O)C[C@@H]2O[C@](O)(C[C@@H](O)C[C@@H]3O[C@@H]3C=CC(=O)O1)C[C@H](O)[C@@H]2C(=O)O`, the Potency entry in experiment [1], in experiment [2], in [3], in experiment [4], in experiment [5] and in experiment [6] was “inactive” in each case. Further, the Potency entry in [7], in experiment [8] and in experiment [9] was “inactive” each time.

Turning to `O=C(Nc1cc2cc[nH]c2cn1)c1ccccc1`, the Potency in [1] was 5900 nM (active); in [2], 13200 nM (active); in experiment [3] it was 3320 nM (active); in experiment [4], 2960 nM (active); in experiment [5], 5900 nM (active); in experiment [6], 14800 nM (active). Besides, the values for the Potency in experiment [7], in experiment [8] and in experiment [9] were 3720 nM (active), 2960 nM (active) and 3320 nM (active), respectively.

For `NC[C@@H]1O[C@@H](O[C@H]2[C@@H](O)[C@H](O[C@@H]3[C@@H](O)[C@@H](N)C[C@H](N)[C@H]3O[C@H]3O[C@H](CN)[C@@H](O)[C@@H](O)[C@H]3N)O[C@H]2CO)[C@H](N)[C@@H](O)[C@@H]1O`, the Potency entry in experiment [1], in experiment [2], in experiment [3], in experiment [4], in experiment [5] and in experiment [6] was “inactive” in each case. In addition, the Potency entry in experiment [7], in experiment [8] and in experiment [9] was “inactive” in each case.

`COc1ccc2c(c1)CC[C@H]1[C@@H]2CC[C@]2(C)[C@@H](NCCCCCCN3C(=O)C=CC3=O)CC[C@H]12`: the Potency entry in experiment [1], in experiment [2], in experiment [3], in experiment [4], in experiment [5] and in experiment [6] was “inactive” each time. The Potency entry in experiment [7], in [8] and in experiment [9] was “inactive” throughout.

Regarding `CC(C)(C)c1cc(C(=O)O)c(NC(=O)Nc2ccc3[nH]ncc3c2)s1`, the Potency result in [1], in experiment [2], in experiment [3], in experiment [4], in experiment [5] and in experiment [6] was “inactive” each time. Moreover, the Potency result in [7], in experiment [8] and in [9] was “inactive” throughout.
